Our source for the growth values is PubChem BioAssay (NCI).

The panel holds about 83,000 compounds, 20% with a hit somewhere; the sample as a whole holds those more often.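 The test compound was applied at a single concentration to cells in 96-well plates for 48 hours, and percent growth was recorded.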 A number with no mark means an inactive call. Calls of active or inactive are those of the source. How the source made its calls: active means growth percent below 10; inactive means the rest.

Some test systems named below: HCT-15 colon; SNB-75 CNS; SNB-19 CNS; U251 CNS; PC-3 prostate; SK-MEL-5 melanoma; UACC-62 melanoma; LOX IMVI melanoma; SK-MEL-28 melanoma; SK-MEL-2 melanoma; EKVX NSCLC; SN12C renal; UO-31 renal; TK-10 renal; ACHN renal; CAKI-1 renal; MOLT-4 leukemia; A498 renal; CCRF-CEM leukemia.
Assay in all cases: NCI-60 one-dose screen, 48 h (100 = growth as untreated, 0 = no growth, -100 = all killed)
Holding throughout (settings): 10 µM unless noted

Take `c1ccc(-c2nn(-c3ccccc3)[n+](-c3ccccc3-c3ccccc3)n2)cc1`: the growth with HCT-15 colon was 101%; in the test on SNB-75 CNS, 29.7%; with SNB-19 CNS it was 27.9%; in the test on U251 CNS it was 15%; in the test with PC-3 prostate it was 2.58% (active); in the test on SK-MEL-5 melanoma it was -25.8% (active). Further, the growth with UACC-62 melanoma was 26.4%; in the test with LOX IMVI melanoma it was 12.5%; in the test with SK-MEL-28 melanoma it was 48.7%; with SK-MEL-2 melanoma, -15.8% (active); in the test with EKVX NSCLC it was 11.7%; in the test with SN12C renal it was 12.9%. The growth was 80.1% in the test on UO-31 renal; 26% in the test on TK-10 renal; 56% in the test on ACHN renal; 88.2% with CAKI-1 renal; 22.9% in the test with MOLT-4 leukemia.

Regarding `COc1nc(N)nc(-n2c(-c3ccc(C)cc3)nc3ccccc32)c1NCc1ccc(C)cc1`, the growth in the test with HCT-15 colon is 94.8%; with SNB-75 CNS, 75.5%; in the test with SNB-19 CNS, 86.5%; in the test with U251 CNS, 83%; with PC-3 prostate, 65.7%; with SK-MEL-5 melanoma, 96.8%. Besides, the growth with UACC-62 melanoma is 64.4%; in the test on LOX IMVI melanoma, 87.8%; with SK-MEL-28 melanoma, 107%; with SK-MEL-2 melanoma, 99.9%; in the test on EKVX NSCLC, 94.9%; in the test with SN12C renal, 90%. Moreover, the growth in the test on UO-31 renal is 59.9%; in the test with TK-10 renal, 98.4%; in the test with ACHN renal it was 93.7%; with CAKI-1 renal it was 40.7%; with A498 renal, 80.7%; with CCRF-CEM leukemia, 94.5%. Moreover, the growth with MOLT-4 leukemia is 83.3%.

As to `N/C(=N\N=C\c1cc2ccccc2[nH]1)N/N=C/c1cc2ccccc2[nH]1`, the growth is 93.5% with HCT-15 colon; 85.9% in the test on SNB-75 CNS; 97.6% in the test on SNB-19 CNS; 101% in the test on U251 CNS; 89.3% in the test on PC-3 prostate; 84.9% with SK-MEL-5 melanoma. Also, the growth in the test with UACC-62 melanoma is 99.2%; in the test on LOX IMVI melanoma it was 98.4%; with SK-MEL-28 melanoma, 103%; in the test with SK-MEL-2 melanoma it was 100%; with EKVX NSCLC it was 79.7%; in the test on SN12C renal it was 89.9%. Moreover, the growth is 74.1% in the test with UO-31 renal; 116% with TK-10 renal; 109% in the test on ACHN renal; 87.3% in the test on CAKI-1 renal; 95.6% in the test with A498 renal; 84.4% with CCRF-CEM leukemia. Also, the growth in the test with MOLT-4 leukemia is 84.6%.

Turning to `CCOC(=O)N1CCN(CCCCl)CC1`, the growth is 105% in the test with HCT-15 colon; 102% in the test on SNB-75 CNS; 97.6% in the test with SNB-19 CNS; 95.6% in the test with U251 CNS; 102% with PC-3 prostate; 101% in the test with SK-MEL-5 melanoma. In addition, the growth with UACC-62 melanoma was 93.5%; in the test with LOX IMVI melanoma, 99.5%; with SK-MEL-28 melanoma, 106%; with SK-MEL-2 melanoma, 103%; in the test on EKVX NSCLC, 98.2%; in the test with SN12C renal, 99%. The growth in the test with UO-31 renal is 89.5%; with TK-10 renal, 92.1%; with ACHN renal, 97.4%; in the test with CAKI-1 renal, 101%; in the test with CCRF-CEM leukemia it was 110%; in the test on MOLT-4 leukemia, 98.7%.
